# KCNH2 3.1 block = qHTS for Inhibitors of KCHN2 3.1: Mutant qHTS; Potassium voltage-gated channel subfamily H member 2, brain isoform KCNH2 3.1 (human); U2OS KCNH2 3.1, thallium flux FluxOr; stronger effect = lower value; activity change, % (tested at about 1.8 µM); actives 0.95% (n = 340,000);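 active means maximum activity change below -70%; inconclusive means maximum activity change from -70% to -50%; inactive means maximum activity change above -50%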;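 further: thallium influx rate constant from kinetic fluorescence after stimulation buffer; on the % scale 0 is the no-effect control and ±100 the full control effect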
#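 Measured as rate of thallium-driven FluxOr signal in transduced U2OS cells carrying the 3.1 channel, read kinetically for 2 min upon stimulation; values are rate constants scaled to DMSO control wells.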
# SW480 rerep = A quantitative high throughput screen for small molecules that induce DNA re-replication in SW480 colon adenocarcinoma cells; SW480 DNA re-replication, Hoechst DNA content imaging, 48 h; Potency, µM (highest dose often 46.1 µM), without a hit: top-dose re-replication activation, most hits filed as activators; actives 1.8% (n = 340,000); AID 624297, 2012; further: potency means the concentration at half of the fitted maximal effect; % of control where 0% means no effect; nearly all actives have a fitted effect of over 55% in size
#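 DNA re-replication was detected as more nuclei of elevated Hoechst intensity after 48 hr exposure to compound (23 nL pinned per well of 250 cells).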
# KB-3-1 tox = qHTS assay for MDR1-selective chemotherapeutics: Primary screen using the parental adenocarcinoma cell KB-3-1; KB-3-1 viability, CellTiter-Glo ATP luminescence, 72 h; Potency, µM (titrated, usually from 46.1 µM), actives largely listed as cytotoxic; actives 1.4% (n = 400,000); further: potency means the concentration at half of the fitted maximal effect; on the % scale 0 is the no-effect control and ±100 the full control effect; nearly all actives have a fitted effect of over 60% in size
#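 KB-3-1 parental drug-naive adenocarcinoma cells in DMEM/10% FBS, incubated 72 h at 37 C with pin-transferred compounds across a concentration series. Viability by CellTiter-Glo luminescence; concentration-response curves fitted after normalization.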
# KCNH2 WT inh = qHTS for Inhibitors of KCHN2 3.1: Wildtype qHTS | Voltage-gated inwardly rectifying potassium channel KCNH2 (Homo sapiens), Q12809 | U2OS, BacMam KCNH2, thallium flux FluxOr; stronger effect = lower value | activity change, % at 1.84 µM | actives 0.37% (n = 340,000) | AID 720551, 2013;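 active means maximum activity change below -70%; inconclusive means maximum activity change between -70% and -50%; inactive means maximum activity change above -50%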; further: on the % scale 0 is the no-effect control and ±100 the full control effect
# Target sequence (Q12809 whole entry, looked up): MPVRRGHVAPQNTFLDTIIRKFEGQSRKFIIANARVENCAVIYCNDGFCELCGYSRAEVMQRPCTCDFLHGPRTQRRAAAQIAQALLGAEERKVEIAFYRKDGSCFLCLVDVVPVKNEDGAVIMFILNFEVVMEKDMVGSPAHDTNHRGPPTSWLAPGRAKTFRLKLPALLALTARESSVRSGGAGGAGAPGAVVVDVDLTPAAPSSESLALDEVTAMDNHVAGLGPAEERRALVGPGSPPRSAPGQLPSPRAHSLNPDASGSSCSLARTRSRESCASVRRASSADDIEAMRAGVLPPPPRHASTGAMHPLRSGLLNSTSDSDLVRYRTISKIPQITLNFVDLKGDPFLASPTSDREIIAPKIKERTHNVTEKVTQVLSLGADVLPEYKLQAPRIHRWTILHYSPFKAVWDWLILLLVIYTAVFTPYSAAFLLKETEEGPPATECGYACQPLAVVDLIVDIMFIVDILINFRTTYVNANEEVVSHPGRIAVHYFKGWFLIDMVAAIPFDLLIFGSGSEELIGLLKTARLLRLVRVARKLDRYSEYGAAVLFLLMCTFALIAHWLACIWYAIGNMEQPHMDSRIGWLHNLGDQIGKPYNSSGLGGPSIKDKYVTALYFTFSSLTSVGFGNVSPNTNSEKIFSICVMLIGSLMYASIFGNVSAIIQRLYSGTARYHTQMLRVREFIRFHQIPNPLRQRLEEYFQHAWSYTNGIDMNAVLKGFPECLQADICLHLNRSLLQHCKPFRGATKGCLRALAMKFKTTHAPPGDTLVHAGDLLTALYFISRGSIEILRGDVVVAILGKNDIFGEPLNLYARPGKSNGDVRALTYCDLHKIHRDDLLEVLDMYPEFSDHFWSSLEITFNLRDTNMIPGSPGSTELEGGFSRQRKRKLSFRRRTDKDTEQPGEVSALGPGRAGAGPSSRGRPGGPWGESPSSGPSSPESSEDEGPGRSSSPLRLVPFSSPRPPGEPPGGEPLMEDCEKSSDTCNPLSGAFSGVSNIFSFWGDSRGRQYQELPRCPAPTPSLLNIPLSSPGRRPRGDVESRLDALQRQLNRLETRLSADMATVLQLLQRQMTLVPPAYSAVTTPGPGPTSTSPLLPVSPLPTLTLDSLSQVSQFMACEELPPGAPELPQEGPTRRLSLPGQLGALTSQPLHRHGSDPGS
#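 U2OS cells transduced with wild-type KCNH2 virus are loaded with FluxOr dye for 45 min, and thallium flux is measured in kinetic reads before and after stimulation buffer. Rate constants are normalized to DMSO controls.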
# KB-V1 cytotox = qHTS assay for MDR1-selective chemotherapeutics: Primary screen using the drug-selected MDR subline cells KB-V1 | KB-V1 MDR cells viability, CellTiter-Glo, 72 h | Potency, µM (series often up to 46.1 µM), most hits filed as cytotoxic | actives 3.4% (n = 400,000) | AID 1347076, 2019; further: potency means the concentration at half of the fitted maximal effect; on the % scale 0 is the no-effect control and ±100 the full control effect; nearly all actives have a fitted effect of over 60% in size
#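 KB-V1 cells (P-gp-expressing MDR subline of KB-3-1) in phenol-red-free DMEM with 10% FBS were exposed to library compounds over a concentration series for 72 h at 37 degrees C. Viability read by CellTiter-Glo luminescence; concentration-effect curves fitted after normalization.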
# MCF10A rereplic = A quantitative high throughput screen for small molecules that induce DNA re-replication in MCF 10a normal breast cells; MCF 10A DNA re-replication, Hoechst nuclear intensity, 48 h; Potency, µM (top dose mostly 46.1 µM), inactives show at the highest dose activity, positive = re-replication, most hits filed as activators; actives 2.9% (n = 350,000); AID 624296, 2012; further: potency means the concentration at half of the fitted maximal effect; % of control where 0% means no effect; nearly all actives have a fitted effect of over 50% in size
# * marks the source's active call; other numbers are inactive results; i = inactive; ? = inconclusive; · = no result given; [ ] = dose if it differs, or a comment. This is a sample that favours compounds with a hit; in the whole collection about 7.6% have one here. Unless noted, the call rests on the fitted dose curve; in most records, active means well fitted curve in the direction sought with a large enough effect; inconclusive means small, poorly fitted or top-dose-only effect, or another doubt; inactive means no such curve, though single readings can be large; an effect the other way counts as inactive or inconclusive.
SMILES,KCNH2 3.1 block,SW480 rerep,KB-3-1 tox,KCNH2 WT inh,KB-V1 cytotox,MCF10A rereplic
O=C(c1cc([N+](=O)[O-])ccc1N1CCOCC1)N1CCN(c2ccc([N+](=O)[O-])cc2)CC1,-106.4*,-0.8%,i,-124.6*,?,9.1%
CN(C)CCCNC(=O)C[C@H]1C[C@H](C(=O)N2CCOCC2)[C@@]2(C)c3[nH]c4cc(CCC(=O)N(C)C)ccc4c3CCN2C1=O,-6.6,?,i,-5.7,i,0.5%
Cc1cc(C)c(S(=O)(=O)Nc2ccccc2-c2ccccc2)c(C)c1,8.2,10.0%,?,0.5,18.4µM*,?
CCN(CC(=O)NCc1ccc(F)cc1)Cc1cc(=O)n2ccsc2n1,11.0,-5.9%[1.84 µM],i,-3.9,i,?
CCOC(=O)Nc1cccc(OCC(=O)Nc2ccccc2OCC)c1,10.5,-14.7%,i,1.4,6.51µM*,10.1%
COc1ccc(C(=O)Nc2ccccc2C(=O)N2CCOCC2)cc1OC,10.3,-1.6%,i,-5.6,i,-0.5%
c1cc(Nc2cccc3nccnc23)c2nccnc2c1,13.0,8.2µM*,?,-6.9,?,13.4%
c1ccc2c(c1)OCC(c1nnc3sc(-c4ccc5c(c4)OCO5)nn13)O2 (stereo not drawn),-7.8,11.6%,i,2.2,i,2.6%
CCCOc1ccc(CCCN=C(N)N)cc1Cl,32.8,21.3%,20.6µM*,-3.0,i,?
COC(=O)C1=C(C)N(Cc2ccccc2)C(=NCc2ccc(OC)cc2)N[C@H]1c1cccc(F)c1,·,?,?,·,?,3.7%
Cc1cc(=O)oc(C)c1C(=O)Nc1ccccc1F,0.1,-11.2%,i,0.6,i,0.0%
Cc1cccc(S(=O)(=O)c2c(N)n(-c3ccccc3)c3nc4ccccc4nc23)c1,2.9,-0.7%,i,-9.1,2.91µM*,8.0%
COCc1cc(=O)[nH]c(SCCS(=O)(=O)c2ccc(Cl)cc2Cl)n1,4.1,15.9%,?,-7.7,?,16.4µM*
Oc1ccc(Nc2nc(N3CCCC3)c3ccccc3n2)cc1,-86.7*,?,9.2µM*,-1.5,i,?
COc1ccc(-c2csc3nc(-c4ccc(Cl)cc4)oc(=O)c23)cc1,·,·,i,·,?,·
O=C(Nc1ccccc1)N(Cc1ccccc1)C1=NCCS1,-3.8,-1.3%,i,2.4,i,-0.8%
CCOC(=O)C1=NNC(C(=O)c2ccc(OC)cc2)C1c1ccccc1 (stereo not drawn),-7.7,-6.1%,i,2.5,i,10.3%
C(=C\c1ccco1)/C1=NN(c2ccccc2)C(c2ccco2)C1 (stereo not drawn),-6.6,2.31µM*,i,0.5,?,2.06µM*
CN(C)c1ccc(C=NNC(=S)Nc2ccc(F)cc2)cc1,-12.8,?,i,6.3,i,20.6µM*
COc1ccc(C2=Nc3ccccc3NC(=O)C2N(CCCn2ccnc2)C(=O)c2cccc(S(C)(=O)=O)c2)cc1 (stereo not drawn),·,·,i,·,i,·
Cc1cccc(NC(=O)CSc2nc3[nH]c(=O)cc(O)c3s2)c1,1.2,-10.0%,?,1.9,i,-0.7%
O=C(CCl)NNC(=O)c1c(O)c2ccccc2[nH]c1=O,10.4,?,14.6µM*,-4.6,?,19.9%
O=C(COc1cccc2cccnc12)N1CCc2ccccc21,-5.2,4.4%,i,1.7,i,-4.2%
COc1ccccc1N1CCN(C(c2cccs2)C(C)NS(=O)(=O)c2ccccc2)CC1 (stereo not drawn),-17.1,-2.0%,?,-2.8,i,-5.1%
CS(=O)(=O)N1CCc2cc(C(=O)N3CCN(c4ccccc4F)CC3)ccc21,26.6,-1.8%,i,20.7,?,-4.2%
SMILES,KCNH2 3.1 block,SW480 rerep,KB-3-1 tox,KCNH2 WT inh,KB-V1 cytotox,MCF10A rereplic
CCCCOC(=O)CSC1=C(C#N)C(c2cccnc2)C(C(=O)OCC)=C(c2ccccc2)N1 (stereo not drawn),-20.5,23.1µM*,i,30.9,i,18.4µM*
CC(NS(=O)(=O)c1ccccc1)C(c1cccs1)N1CCN(c2ccccc2)CC1 (stereo not drawn),-14.7,5.3%,?,-25.9,6.51µM*,?
CCOC(=O)c1cnc(-n2nc(C)cc2C)nc1N(CC)CC,11.8,?,i,9.4,1.64µM*,-1.1%
Cc1[nH]n(-c2ccccc2)c(=O)c1N=Nc1c(O)cc(S(=O)(=O)N(C)C)c2ccccc12,13.8,5.8µM*,?,2.9,i,-37.6%
NNC(=S)Nc1ccc(S(=O)(=O)N2CCOCC2)cc1,0.1,3.1%,i,0.0,?,-0.2%
CCc1nnc(NC(=O)CSc2nnc(C)n2CC2CCCO2)s1 (stereo not drawn),5.0,-1.7%,i,-161.0*,i,2.7%
CC12CCC(=O)N1C(C(=O)NCc1ccccc1Cl)CS2 (stereo not drawn),0.9,6.2%,i,-10.5,i,0.8%
O=S(=O)(c1ccc(Oc2ccc(Br)cc2)cc1)N1CCOCC1,-2.4,-4.1%,i,-1.8,11.6µM*,1.1%
Cc1c(Cl)cccc1-c1ccc(/C=N/n2cnnc2)o1,-0.2,?,?,-14.0,2.91µM*,5.7%
COc1ccccc1C(=O)OCc1cc(=O)n2nc(C3CCCCC3)sc2n1,·,·,i,·,i,·
O=C(Cc1cn(Cc2cccc(Cl)c2)c2ccccc12)N1CCCCCC1,18.2,-65.0%,?,-9.6,4.61µM*,?
Cn1c(CS(=O)Cc2c(Cl)cccc2Cl)nnc1SCc1ccc(Cl)cc1 (stereo not drawn),-3.9,-2.9%,i,3.6,5.17µM*,19.1%
COc1ccc(CCNC(=O)c2cnn(-c3ccc(F)cc3)c2C2CCN(C(=O)OC(C)(C)C)CC2)c(OC)c1,·,·,i,·,?,·
Cc1cccc(N2CCN(S(=O)(=O)c3cn(C)cn3)CC2)c1C,17.6,-1.5%,i,15.1,i,1.8%
CC(C)(C)c1ccc(OCCCNCc2ccccc2)cc1,-32.2,23.1µM*,?,15.0,i,23.1µM*
Cc1nn2c(-n3ccnc3)c3c(nc2c1-c1ccccc1)CCC3,-3.9,-3.5%,i,-13.2,?,-0.9%
CC1=CC(C)(C)N(S(=O)(=O)c2ccc(F)cc2)c2ccccc21,16.4,20.6µM*,i,40.3,i,?
O=C(Oc1ccc(Cl)c2cccnc12)c1cccc([N+](=O)[O-])c1,-5.8,·,i,-1.1,i,3.66µM*
